# Experimental data: PubChem BioAssay (NCI)
# About 83,000 compounds went through this panel and 20% of them were active in at least one assay; those are over-represented in the sample as a whole.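 Testing used 96-well plates and a 48-hour single-concentration exposure. Example: -40 means 40% of the starting cells died.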 A number with no mark means an inactive call. Activity calls are given as the source filed them. Rule for the calls: active = growth percent below 10; inactive = the rest.
# Key:
# Test in all cases: NCI-60 one-dose screen, 48 h (100 = growth as untreated, 0 = no growth, -100 = all killed)
# Conditions in all cases: 10 µM unless noted
# HCT-15 colon = system: HCT-15 colon
# HT29 colon = system: HT29 colon
# SNB-75 CNS = system: SNB-75 CNS
# SNB-19 CNS = system: SNB-19 CNS
# U251 CNS = system: U251 CNS
# PC-3 prostate = system: PC-3 prostate
# SK-MEL-5 melanoma = system: SK-MEL-5 melanoma
# UACC-62 melanoma = system: UACC-62 melanoma
# LOX IMVI melanoma = system: LOX IMVI melanoma
# SK-MEL-28 melanoma = system: SK-MEL-28 melanoma
# SK-MEL-2 melanoma = system: SK-MEL-2 melanoma
# EKVX NSCLC = system: EKVX NSCLC
# SN12C renal = system: SN12C renal
# UO-31 renal = system: UO-31 renal
# TK-10 renal = system: TK-10 renal
# A498 renal = system: A498 renal
# CCRF-CEM leukemia = system: CCRF-CEM leukemia
# MOLT-4 leukemia = system: MOLT-4 leukemia
SMILES,growth (HCT-15 colon),growth (HT29 colon),growth (SNB-75 CNS) [%],growth (SNB-19 CNS) [%],growth (U251 CNS) [%],growth (PC-3 prostate) [%],growth (SK-MEL-5 melanoma),growth (UACC-62 melanoma) [%],growth (LOX IMVI melanoma) [%],growth (SK-MEL-28 melanoma) [%],growth (SK-MEL-2 melanoma) [%],growth (EKVX NSCLC) [%],growth (SN12C renal) [%],growth (UO-31 renal) [%],growth (TK-10 renal) [%],growth (A498 renal),growth (CCRF-CEM leukemia),growth (MOLT-4 leukemia)
[2H]c1nc(Nc2ncc(F)c(-c3cc(F)c4nc(C)n(C(C)C)c4c3)n2)c([2H])c([2H])c1CN1CCN(CC)CC1,33.2%,31.5%,26.5,61.8,46.1,47.8,27.5%,62.5,37,60.5,70.5,55,47.8,23.1,35.1,44.2%,27.2%,15.4%
O=S(c1ccccc1)c1ccc2nnnn2n1 (stereo unspecified),79.8%,92%,107,107,103,96.6,99.8%,98.6,89.7,105,98.9,101,101,73.1,99,86.6%,44.9%,83.8%
CC(C)(c1ccc(OCC(O)CNCc2ccco2)cc1)c1ccc(OCC(O)CNCc2ccco2)cc1 (stereo unspecified),82.8%,78.5%,80.1,96.4,70.1,75.6,91.7%,104,86.1,101,94.4,92.1,87.6,66.3,93.1,68.9%,72.9%,67.1%
FC(F)(F)c1cccc([Si](F)(c2cccc(C(F)(F)F)c2)c2cccc(C(F)(F)F)c2)c1,72.1%,59.3%,80.4,77.7,72.1,24.2,84.2%,68.4,72.9,85.8,87.6,66.1,74,49,73.9,90.4%,65.5%,61.6%
Cc1cc(C)c(O)c(C(=O)CC(Br)C(=O)O)c1 (stereo unspecified),103%,99.1%,102,108,100,89.7,101%,95.7,93.1,101,89.5,99.4,110,77.7,107,117%,65.2%,88.5%
NC(N)=N/N=C/c1ccc([N+](=O)[O-])cc1,105%,105%,83.4,109,105,94.5,100%,91.6,96,109,115,102,96.7,82.6,112,79.7%,112%,97.5%
O=C(/C=C/c1ccccc1)Oc1ccc(/C=C/c2cc(OC(=O)/C=C/c3ccccc3)cc(OC(=O)/C=C/c3ccccc3)c2)cc1,103%,90.1%,80.5,96.2,94.9,87.5,107%,103,98.4,107,105,99.1,106,82.9,87,91.3%,91.1%,86.8%
Cc1c(Cl)ccc2c(C(=O)Cl)cc(-c3ccccc3)nc12,101%,116%,97.4,98.6,96.6,96,96.5%,92.7,94.9,103,106,95.6,99.9,90.1,105,84.4%,88.1%,96.2%
COc1cc(/C=C2/Oc3cc4occc4c(OC)c3C2=O)ccc1OCC(=O)Nc1ccncc1,112%,104%,96.5,106,108,95.5,100%,93.5,99.5,117,102,97.4,104,70.3,127,111%,103%,110%
O=C1CCC(=O)N1C1CCCCC1,112%,112%,88.5,99.9,107,99.8,96.8%,97.7,98.4,108,103,98.4,100,84.3,105,97.1%,108%,95.7%
Cc1cccc(Cc2cnc(NC(=O)CCc3ccc(C)o3)s2)c1,7.47% (active),0.165% (active),23.9,23.1,27.2,21.9,-11.7% (active),21.6,29.9,61,30.6,43.8,31.1,34,63.6,-11.7% (active),5.94% (active),8.52% (active)
NC(CCCC(N)C(=O)c1ccccc1)C(=O)O (stereo unspecified),107%,73.3%,97.1,110,102,83.3,107%,99.9,99.8,103,92.7,101,104,84.3,86.7,103%,111%,94.5%
CCCCCCCCN(CCCCCCCC)CC(O)c1cc(-c2ccccc2)nc2ccc(OC)cc12 (stereo unspecified),10.7%,80.1%,96.4,63.2,15.7,32.3,46.5%,52.5,21,100,78.1,94.6,39.9,42.4,91.7,83.4%,4.59% (active),9.81% (active)
C=C1C(=O)O[C@H]2[C@H]1CC/C(COC(=O)n1ccnc1C)=C\CC[C@@]1(C)O[C@@H]21,93.6%,95.4%,93.2,95.3,95.1,97.2,106%,98.6,95,100,86.8,98.4,103,83.1,94.3,105%,70.4%,79.8%
COc1cc(Br)c(-c2nc(-c3ccccc3)c(-c3ccccc3)n2Cc2ccccc2)cc1OC,47.4%,32.3%,86.7,67.2,64.1,29.7,54%,53.1,61.3,91.1,44.8,47.9,66.5,30.4,62.3,73.8%,54.3%,23.4%
O=C(O)c1ccc(-n2cc(/C=N/Nc3ccccc3F)c(-c3ccc(O)cc3)n2)cc1,73.1%,101%,82.8,95.2,86.9,74.8,78%,46.5,37,97.1,91.5,69.9,103,49.1,102,72.5%,41.5%,39.1%
COc1cc(NC(C)CCCN2C(=O)c3ccccc3C2=O)c2nccc(C)c2c1OC (stereo unspecified),102%,107%,102,109,101,58.6,69.5%,84,82.8,113,87.6,98.4,126,80.9,122,92.9%,-14.2% (active),-44.2% (active)
